Source: PubChem BioAssay (EPA / NIEHS)
Inconclusive results are not listed. The source made the active and inactive calls. Rule for the calls, unless noted: active = hit-call score of the fitted dose curve at least 0.9, where 1 is the maximum; inactive = score below 0.9.

Experiments:
[1] = target: Nuclear respiratory factor 1 (Homo sapiens) (UniProt Q16656); assay: ATG_NRF1_CIS: Attagene CIS-FACTORIAL HepG2 Assay for human Nuclear Respiratory Factor 1 (NRF1) Orphan Gene (AID 2282987); settings: HepG2 NRF1 cis-element reporter, Attagene multiplex; actives raise or lower the signal
In short: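 HepG2 cells transiently transfected with multiple reporter transcription units under cis-regulatory promoter control, so endogenous transcription-factor activity is read. After 24 h compound exposure, reporter mRNA quantified by RT-PCR, fluorescent labelling, HpaI digestion and capillary electrophoresis; bidirectional fitting versus DMSO.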

[2] = ATG_NFI_CIS: Attagene CIS-FACTORIAL HepG2 Assay for human Nuclear Factor I (NFI) (AID 2282989); settings: HepG2 cis-regulatory reporter, NFI response element transcription; actives raise or lower the signal
In short: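 HepG2 cells transiently transfected with cis-element-driven multiplexed reporter transcription units, dosed for 24 h. Reporter mRNA quantified by RT-PCR, fluorescent labelling, HpaI digestion and capillary electrophoresis; bidirectional fit versus DMSO baseline.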

[3] = target: Myc proto-oncogene protein (Homo sapiens) (UniProt P01106); assay: ATG_Myc_CIS: Attagene CIS-FACTORIAL HepG2 Assay for human Myelocytomatosis (Myc) Proto-Oncogene Transcription Factor (AID 2282990); settings: HepG2, Attagene cis-reporter transcription factor activity; actives raise or lower the signal
In short: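 Fluorescence intensity of reporter-specific cDNA fragments, separated by capillary electrophoresis, gives the signal. Transfected HepG2 cells carrying cis-promoter reporter constructs are incubated with compound for 24 h; DMSO serves as baseline.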

[4] = ATG_NF_kB_CIS: Attagene CIS-FACTORIAL HepG2 Assay for human Nuclear Factor Kappa B (NF-kB) (AID 2282991); settings: HepG2 Attagene cis-factorial NF-kB reporter mRNA; actives raise or lower the signal
In short: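 HepG2 cells transiently transfected with multiplexed cis-element reporter units measuring endogenous transcription factor activity; reporter mRNA read 24 h after dosing by RT-PCR, fluorescent labelling, HpaI digestion and capillary electrophoresis. Bidirectional fit against DMSO baseline.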

[5] = ATG_NRF2_ARE_CIS: Attagene CIS-FACTORIAL HepG2 Assay for human Nuclear Factor Erythroid 2 Related Factor 2 (NFR2) response to Antioxidant Response Elements (ARE) (AID 2282992); settings: HepG2 Attagene ARE/NRF2 reporter, transcription factor activity; actives raise or lower the signal;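 for AC50: reporter mRNA level measured by RT-PCR and capillary electrophoresis fluorescence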
In short: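 Cis-factorial assay: transfected HepG2 reporter library, 24 h dosing, mRNA readout via RT-PCR/CE; DMSO-referenced bidirectional analysis.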

[6] = ATG_Oct_MLP_CIS: Attagene CIS-FACTORIAL HepG2 Assay for human Octamer-Binding Transcription Factor (Oct) (AID 2282993); settings: HepG2 Attagene cis-factorial Oct reporter, mRNA; actives raise or lower the signal
In short: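 HepG2 cells transiently transfected with cis-promoter-driven multiplexed reporter transcription units, dosed for 24 h. Reporter mRNA quantified by RT-PCR, fluorescent labelling, HpaI digestion and capillary electrophoresis; bidirectional fits versus DMSO baseline.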

[7] = target: Cellular tumor antigen p53 (Homo sapiens) (UniProt P04637); assay: ATG_p53_CIS: Attagene CIS-FACTORIAL HepG2 Assay for human p53 Transcription Factor (AID 2282994); settings: HepG2 p53 cis-element reporter, Attagene mRNA; actives raise or lower the signal
In short: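 Using HepG2 hepatoma cells carrying cis-acting multiplexed reporters, mRNA induction is detected after a 24 h exposure. Gain- and loss-of-signal responses are fitted relative to DMSO-treated cells.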

[8] = target: human Peroxisome Proliferator-activated Receptor alpha (PPARa), PPARA (gene 5465) (UniProt Q07869); assay: ATG_PPARa_TRANS: Attagene TRANS-FACTORIAL HepG2 Assay for human Peroxisome Proliferator-activated Receptor alpha (PPARa) (AID 2283001; active = hit-call score of the fitted dose curve at least 0.9, where 1 is the maximum)
In short: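 HepG2 cells transiently transfected with multiplexed GAL4-UAS reporters driven by exogenous chimeric NR-Gal4 proteins; reporter mRNA measured after 24 h dosing. Read-out by RT-PCR, 6-FAM labelling, HpaI digestion and capillary electrophoresis; gain of signal versus DMSO.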

[9] = target: Retinoic acid receptor alpha (Homo sapiens) (UniProt P10276); assay: ATG_RARa_TRANS: Attagene TRANS-FACTORIAL HepG2 Assay for human Retinoic Acid Receptor alpha (RARa) (AID 2283005; active = hit-call score of the fitted dose curve at least 0.9, where 1 is the maximum)
In short: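 HepG2 transiently transfected with multiplex GAL4-UAS reporter units including a human RARa–GAL4 chimera; 24 h compound exposure. Reporter mRNA quantified by RT-PCR, 6-FAM labeling and capillary electrophoresis; gain of signal versus DMSO.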

[10] = target: Peroxisome proliferator-activated receptor gamma (Homo sapiens) (UniProt P37231); assay: ATG_PPARg_TRANS: Attagene TRANS-FACTORIAL HepG2 Assay for human Peroxisome Proliferator-activated Receptor-gamma (PPARg) (AID 2283007; active = hit-call score of the fitted dose curve at least 0.9, where 1 is the maximum)
In short: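 HepG2 cells transiently transfected with multiplexed GAL4-UAS reporter units and exogenous chimeric NR-Gal4 proteins; reporter mRNA quantified after 24 h compound exposure by RT-PCR, fluorescent labelling, HpaI digestion and capillary electrophoresis; gain-of-signal fitted versus DMSO baseline.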

[11] = target: Nuclear receptor subfamily 1 group I member 2 (Homo sapiens) (UniProt O75469); assay: ATG_PXR_TRANS: Attagene TRANS-FACTORIAL HepG2 Assay for human Pregnane X Receptor (PXR) (AID 2283008; active = hit-call score of the fitted dose curve at least 0.9, where 1 is the maximum)
In short: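 Fluorescence intensity of FAM-labelled, HpaI-digested reporter amplicons, separated by capillary electrophoresis, quantifies induction. HepG2 cells with PXR-Gal4 trans-reporter system were exposed 24 h; DMSO defines baseline.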

[12] = target: human Retinoic Acid Receptor gamma (RARg), RARG (gene 5916) (UniProt P13631); assay: ATG_RARg_TRANS: Attagene TRANS-FACTORIAL HepG2 Assay for human Retinoic Acid Receptor gamma (RARg) (AID 2283009; active = hit-call score of the fitted dose curve at least 0.9, where 1 is the maximum)
In short: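 Transient transfection of HepG2 with multi-reporter constructs, then 24 h chemical treatment. Total RNA isolated, reverse-transcribed, PCR-amplified, fluorescently labelled and resolved by capillary electrophoresis; activity scored as mRNA induction versus DMSO.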

[13] = target: human Retinoic Acid Receptor beta (RARb), RARB (gene 5915) (UniProt P10826); assay: ATG_RARb_TRANS: Attagene TRANS-FACTORIAL HepG2 Assay for human Retinoic Acid Receptor beta (AID 2283004; active = hit-call score of the fitted dose curve at least 0.9, where 1 is the maximum)
In short: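 HepG2, transient MRTU transfection, NR–Gal4 chimera, 24 h treatment; RT-PCR plus CE fluorescence detection of reporter mRNA; gain of signal vs DMSO.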

[14] = target: human Peroxisome Proliferator-activated Receptor delta (PPARd), PPARD (gene 5467) (UniProt Q03181); assay: ATG_PPARd_TRANS: Attagene TRANS-FACTORIAL HepG2 Assay for human Peroxisome Proliferator-activated Receptor delta (PPARd) (AID 2283002; active = hit-call score of the fitted dose curve at least 0.9, where 1 is the maximum)
In short: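 Fluorescence from capillary electrophoresis of labelled RT-PCR reporter fragments gives the signal; DMSO sets baseline. Cells: HepG2 transiently carrying GAL4-UAS reporter units plus chimeric nuclear receptor-Gal4 proteins, exposed to chemicals for 24 h.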

[15] = BSK_3C_TissueFactor: BioMAP Diversity Plus: 3C Assay for Tissue Factor Biomarker Activity (AID 2282997); settings: BioMAP 3C HUVEC, tissue factor biomarker readout; actives raise or lower the signal
In short: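 Values derive from bidirectional curve fitting against DMSO of Tissue Factor ELISA signals, taken 24 h after dosing primary human umbilical vein endothelial cells.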

[16] = BSK_3C_uPAR: BioMAP Diversity Plus: 3C Assay for Urokinase-type plasminogen activator receptor (uPAR) Biomarker Activity (AID 2282998); settings: BioMAP 3C HUVEC, uPAR biomarker ELISA; actives raise or lower the signal
In short: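 Human umbilical vein endothelial primary cells were exposed to test chemical for 24 h. Cell-surface uPAR was then quantified by ELISA, and responses were fitted bidirectionally against DMSO as negative control and baseline.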

[17] = BSK_3C_VCAM1: BioMAP Diversity Plus: 3C Assay for Vascular cell adhesion molecule 1 (VCAM1) Biomarker Activity (AID 2282999); settings: BioMAP 3C HUVEC, VCAM1 ELISA, cytokine-stimulated; actives raise or lower the signal
In short: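 Human umbilical vein endothelial cells (3C system), biomarker read by ELISA 24 h after dosing; bidirectional fit against DMSO baseline. Cytotoxicity tracked by SRB total-protein staining in parallel cultures at biomarker time.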

[18] = BSK_4H_Eotaxin3: BioMAP Diversity Plus: 4H Assay for Eotaxin 3 Biomarker Activity (AID 2283000); settings: primary human endothelial cells (HUVEC); actives raise or lower the signal
In short: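 Endothelial primary cells (human umbilical vein) exposed to compound for 24 h. ELISA detection of Eotaxin-3.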

[19] = read-out: Intercellular Adhesion Molecule 1 (ICAM1), ICAM1 (gene 3383); assay: BSK_3C_ICAM1: BioMAP Diversity Plus: 3C Assay for Intercellular Adhesion Molecule 1 (ICAM1) Biomarker Activity (AID 2283003); settings: primary human endothelial cells (HUVEC); actives raise or lower the signal
In short: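 ICAM-1 levels measured by ELISA after HUVEC cultures in the 3C system had been dosed for 24 h. Gain or loss of signal relative to DMSO was fitted in both directions.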

[20] = BSK_3C_Proliferation: Cell Proliferation Assessment in the BioMAP Diversity Plus: 3C Assay (AID 2283006); settings: primary human endothelial cells (HUVEC);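 for AC50: potency may reflect either rise or fall in cell number versus DMSO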
In short: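 Read-out is total protein by SRB absorbance at 560 nm, taken as a proxy for relative cell number. Primary human umbilical vein endothelium cultured below confluence was dosed for 48 h, TCA-fixed and SRB-stained; curves were fitted bidirectionally versus DMSO.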

Measured: AC50

Chain of Peroxisome proliferator-activated receptor gamma (Homo sapiens) (P37231 whole entry, looked up, the tested form may be a part): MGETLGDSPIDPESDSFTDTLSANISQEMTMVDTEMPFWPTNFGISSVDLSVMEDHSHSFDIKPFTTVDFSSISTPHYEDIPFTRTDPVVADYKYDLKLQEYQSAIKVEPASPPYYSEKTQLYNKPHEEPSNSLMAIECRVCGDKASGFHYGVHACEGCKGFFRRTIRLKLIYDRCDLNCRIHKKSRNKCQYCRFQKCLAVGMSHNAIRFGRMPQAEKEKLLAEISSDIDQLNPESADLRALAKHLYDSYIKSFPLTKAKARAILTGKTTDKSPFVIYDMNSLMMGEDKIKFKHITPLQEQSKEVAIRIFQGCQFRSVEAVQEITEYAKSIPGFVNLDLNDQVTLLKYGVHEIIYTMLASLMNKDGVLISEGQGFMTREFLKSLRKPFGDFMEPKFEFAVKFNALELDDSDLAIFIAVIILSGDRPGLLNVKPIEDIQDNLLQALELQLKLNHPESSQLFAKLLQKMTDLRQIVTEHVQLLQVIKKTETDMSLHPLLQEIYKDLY
Chain of human Peroxisome Proliferator-activated Receptor alpha (PPARa), PPARA (gene 5465) (Q07869 whole entry, looked up, the tested form may be a part): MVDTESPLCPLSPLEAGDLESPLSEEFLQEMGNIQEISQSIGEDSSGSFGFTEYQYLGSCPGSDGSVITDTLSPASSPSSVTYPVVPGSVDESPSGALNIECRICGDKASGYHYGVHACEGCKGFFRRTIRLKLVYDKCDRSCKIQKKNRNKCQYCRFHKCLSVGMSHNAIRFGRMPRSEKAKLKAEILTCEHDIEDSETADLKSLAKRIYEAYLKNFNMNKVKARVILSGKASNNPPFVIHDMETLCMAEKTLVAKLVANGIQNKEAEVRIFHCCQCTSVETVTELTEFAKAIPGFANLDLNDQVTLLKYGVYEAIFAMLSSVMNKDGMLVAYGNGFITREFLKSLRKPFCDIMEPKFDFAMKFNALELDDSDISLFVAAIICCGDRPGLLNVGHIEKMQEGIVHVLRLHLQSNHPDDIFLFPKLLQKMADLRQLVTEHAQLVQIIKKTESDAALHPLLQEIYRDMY
Chain of human Peroxisome Proliferator-activated Receptor delta (PPARd), PPARD (gene 5467) (Q03181 whole entry, looked up, the tested form may be a part): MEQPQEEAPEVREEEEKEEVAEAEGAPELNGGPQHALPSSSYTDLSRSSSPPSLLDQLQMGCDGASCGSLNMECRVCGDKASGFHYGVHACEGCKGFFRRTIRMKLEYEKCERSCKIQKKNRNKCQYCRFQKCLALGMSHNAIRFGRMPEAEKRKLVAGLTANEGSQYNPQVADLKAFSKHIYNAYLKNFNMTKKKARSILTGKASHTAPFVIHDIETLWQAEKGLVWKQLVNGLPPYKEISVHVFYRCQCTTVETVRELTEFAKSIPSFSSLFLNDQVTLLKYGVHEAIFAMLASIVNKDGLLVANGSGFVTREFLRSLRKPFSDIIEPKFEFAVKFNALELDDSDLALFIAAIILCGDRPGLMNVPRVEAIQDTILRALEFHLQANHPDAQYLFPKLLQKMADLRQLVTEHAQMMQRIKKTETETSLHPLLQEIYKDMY
Chain of Nuclear respiratory factor 1 (Homo sapiens) (Q16656 whole entry, looked up): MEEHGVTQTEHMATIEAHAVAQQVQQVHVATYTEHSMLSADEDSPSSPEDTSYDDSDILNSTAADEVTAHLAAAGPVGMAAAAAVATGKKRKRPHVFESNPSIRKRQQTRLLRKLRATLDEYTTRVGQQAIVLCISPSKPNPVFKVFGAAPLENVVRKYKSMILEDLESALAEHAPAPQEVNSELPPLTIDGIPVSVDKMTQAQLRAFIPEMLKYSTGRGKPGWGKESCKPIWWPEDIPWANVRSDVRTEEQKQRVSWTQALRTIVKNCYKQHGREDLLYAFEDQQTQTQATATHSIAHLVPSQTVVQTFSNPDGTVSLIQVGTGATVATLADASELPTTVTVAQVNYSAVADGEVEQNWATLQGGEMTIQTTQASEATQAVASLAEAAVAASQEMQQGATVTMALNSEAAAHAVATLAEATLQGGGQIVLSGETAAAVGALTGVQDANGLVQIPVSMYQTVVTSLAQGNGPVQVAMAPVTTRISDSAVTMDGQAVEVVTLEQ
Chain of Nuclear receptor subfamily 1 group I member 2 (Homo sapiens) (O75469 whole entry, looked up, the tested form may be a part): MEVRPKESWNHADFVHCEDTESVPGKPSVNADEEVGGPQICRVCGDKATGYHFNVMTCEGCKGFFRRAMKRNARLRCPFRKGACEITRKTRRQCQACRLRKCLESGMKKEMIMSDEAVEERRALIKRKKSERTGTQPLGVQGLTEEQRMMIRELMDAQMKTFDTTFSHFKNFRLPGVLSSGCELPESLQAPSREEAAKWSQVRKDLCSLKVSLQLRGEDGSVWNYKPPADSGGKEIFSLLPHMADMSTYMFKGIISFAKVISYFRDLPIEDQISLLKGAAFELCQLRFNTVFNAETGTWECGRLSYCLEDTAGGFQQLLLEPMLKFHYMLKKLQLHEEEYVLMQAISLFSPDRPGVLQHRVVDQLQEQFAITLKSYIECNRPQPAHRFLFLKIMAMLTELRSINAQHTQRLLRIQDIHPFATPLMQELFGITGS
Chain of human Retinoic Acid Receptor gamma (RARg), RARG (gene 5916) (P13631 whole entry, looked up): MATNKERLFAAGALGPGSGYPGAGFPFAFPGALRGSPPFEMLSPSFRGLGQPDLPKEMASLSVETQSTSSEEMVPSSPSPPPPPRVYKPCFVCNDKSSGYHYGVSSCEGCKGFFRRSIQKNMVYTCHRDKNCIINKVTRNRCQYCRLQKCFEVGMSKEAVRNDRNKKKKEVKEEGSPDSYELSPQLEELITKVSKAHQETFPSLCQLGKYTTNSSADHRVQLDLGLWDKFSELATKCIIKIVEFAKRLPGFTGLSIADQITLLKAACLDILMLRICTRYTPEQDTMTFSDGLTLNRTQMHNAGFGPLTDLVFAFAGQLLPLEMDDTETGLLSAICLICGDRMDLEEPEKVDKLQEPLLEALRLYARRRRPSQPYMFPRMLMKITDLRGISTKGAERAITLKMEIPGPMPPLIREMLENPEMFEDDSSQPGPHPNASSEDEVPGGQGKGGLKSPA
Chain of Retinoic acid receptor alpha (Homo sapiens) (P10276 whole entry, looked up, the tested form may be a part): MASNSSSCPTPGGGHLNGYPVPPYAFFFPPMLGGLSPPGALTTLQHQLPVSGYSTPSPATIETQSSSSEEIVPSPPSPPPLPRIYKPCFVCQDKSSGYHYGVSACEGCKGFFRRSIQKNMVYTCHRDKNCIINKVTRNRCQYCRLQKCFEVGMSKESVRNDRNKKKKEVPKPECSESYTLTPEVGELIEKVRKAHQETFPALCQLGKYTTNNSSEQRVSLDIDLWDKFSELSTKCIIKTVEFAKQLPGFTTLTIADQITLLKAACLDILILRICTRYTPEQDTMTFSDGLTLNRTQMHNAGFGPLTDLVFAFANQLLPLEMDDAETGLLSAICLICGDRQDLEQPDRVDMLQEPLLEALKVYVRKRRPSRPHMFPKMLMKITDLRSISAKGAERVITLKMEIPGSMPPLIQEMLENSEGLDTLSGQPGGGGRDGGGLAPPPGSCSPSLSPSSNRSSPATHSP
Chain of Myc proto-oncogene protein (Homo sapiens) (P01106 whole entry, looked up, the tested form may be a part): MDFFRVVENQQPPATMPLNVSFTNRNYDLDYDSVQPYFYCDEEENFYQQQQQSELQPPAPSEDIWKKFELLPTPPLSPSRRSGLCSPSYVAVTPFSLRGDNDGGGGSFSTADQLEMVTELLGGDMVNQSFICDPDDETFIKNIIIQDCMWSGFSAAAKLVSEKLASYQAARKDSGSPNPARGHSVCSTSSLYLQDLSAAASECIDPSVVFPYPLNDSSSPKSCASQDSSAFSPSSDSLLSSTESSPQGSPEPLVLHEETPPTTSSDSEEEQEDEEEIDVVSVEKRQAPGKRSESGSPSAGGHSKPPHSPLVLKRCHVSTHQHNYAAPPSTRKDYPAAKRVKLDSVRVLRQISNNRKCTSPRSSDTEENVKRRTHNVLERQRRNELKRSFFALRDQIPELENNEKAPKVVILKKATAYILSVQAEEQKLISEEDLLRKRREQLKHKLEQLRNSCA
Chain of Cellular tumor antigen p53 (Homo sapiens) (P04637 whole entry, looked up): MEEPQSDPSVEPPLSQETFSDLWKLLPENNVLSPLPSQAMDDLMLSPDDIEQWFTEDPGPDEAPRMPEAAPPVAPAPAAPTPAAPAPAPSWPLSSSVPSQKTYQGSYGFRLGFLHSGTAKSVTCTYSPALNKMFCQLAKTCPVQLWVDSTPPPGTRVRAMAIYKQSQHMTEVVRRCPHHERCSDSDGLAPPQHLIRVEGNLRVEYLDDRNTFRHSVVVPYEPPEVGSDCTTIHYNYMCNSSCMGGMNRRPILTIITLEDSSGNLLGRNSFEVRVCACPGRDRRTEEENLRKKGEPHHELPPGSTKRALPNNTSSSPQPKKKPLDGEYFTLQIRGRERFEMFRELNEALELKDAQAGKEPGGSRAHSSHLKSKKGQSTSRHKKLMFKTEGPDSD
Chain of human Retinoic Acid Receptor beta (RARb), RARB (gene 5915) (P10826 whole entry, looked up, the tested form may be a part): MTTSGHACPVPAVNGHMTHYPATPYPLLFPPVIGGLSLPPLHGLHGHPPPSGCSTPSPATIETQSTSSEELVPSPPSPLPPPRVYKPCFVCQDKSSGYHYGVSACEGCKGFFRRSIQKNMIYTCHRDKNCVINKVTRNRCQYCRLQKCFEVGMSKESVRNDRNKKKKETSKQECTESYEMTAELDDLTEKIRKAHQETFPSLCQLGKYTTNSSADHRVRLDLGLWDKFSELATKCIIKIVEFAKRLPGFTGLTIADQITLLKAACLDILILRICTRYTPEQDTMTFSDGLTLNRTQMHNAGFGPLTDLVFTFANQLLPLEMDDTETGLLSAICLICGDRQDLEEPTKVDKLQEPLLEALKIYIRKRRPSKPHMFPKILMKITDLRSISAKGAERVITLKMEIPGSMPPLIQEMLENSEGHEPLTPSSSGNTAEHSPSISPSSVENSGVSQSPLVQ

Oc1ccc(C2(c3ccc(O)c(C4CCCCC4)c3)CCCCC2)cc1C1CCCCC1
active: [2] 8.18 µM | [5] 6.2 µM | [10] 2.92 µM | [11] 0.977 µM
inactive: [1] | [3] | [4] | [6] | [7] | [8] | [9] | [12]

CC(C)Nc1ccc(NC(C)C)c2c1C(=O)c1ccccc1C2=O
active: [5] 2.85 µM | [11] 0.16 µM
inactive: [1] | [2] | [3] | [4] | [6] | [7] | [8] | [13] | [10] | [12]

CC(C)CC=C(C=O)c1ccccc1
active: [5] 71.8 µM | [10] 39.5 µM | [11] 0.891 µM
inactive: [1] | [2] | [3] | [4] | [6] | [7] | [8] | [14]

CC1=CCC2C(=O)OC(=O)C2C1 (stereo not given)
inactive: [1] | [2] | [3] | [4] | [5] | [6] | [7] | [8] | [12]

CN1CN(C)CN(C)C1
active: [6] 165 µM
inactive: [1] | [2] | [3] | [4] | [5] | [7] | [8] | [13] | [9] | [10] | [12]

CC(C)OC=O
inactive: [1] | [2] | [3] | [4] | [5] | [6] | [7] | [8] | [10] | [11]

C[Si](C)O[Si](C)C
inactive: [1] | [2] | [3] | [4] | [5] | [6] | [7] | [8] | [14] | [13] | [12]

CC(=O)c1ccccc1N
inactive: [1] | [2] | [3] | [4] | [5] | [6] | [7] | [8] | [14] | [11]

CCC(C)CO (stereo not given)
inactive: [1] | [2] | [3] | [4] | [5] | [6] | [7] | [8] | [10] | [11] | [12]

CCCCC(CC)COC(=O)c1ccc(N(C)C)cc1 (stereo not given)
inactive: [1] | [2] | [3] | [4] | [6] | [7]
active: [5] 27.4 µM | [10] 30.3 µM | [11] 27.2 µM

O=c1cccc[nH]1
inactive: [1] | [2] | [3] | [4] | [5] | [6] | [7] | [13] | [9] | [10]

Cc1ccc([N+](=O)[O-])c(C)c1
inactive: [1] | [2] | [3] | [5] | [6] | [7] | [8] | [14] | [10] | [11]

COCCOCCC[Si](C)(O[Si](C)(C)C)O[Si](C)(C)C
inactive: [1] | [2] | [3] | [4] | [7] | [13] | [10] | [12]
active: [5] 1.64 µM | [6] 3.74 µM | [11] 1.47 µM

Cc1cccc(C)n1
inactive: [1] | [2] | [3] | [4] | [5] | [6] | [7] | [13] | [10] | [11]

Brc1nc2ccccc2s1
inactive: [1] | [2] | [3] | [6] | [7] | [15] | [16] | [17] | [18] | [8] | [14] | [19] | [20]
active: [5] 23.6 µM | [10] 23.5 µM

N#CCCOCCC#N
inactive: [1] | [2] | [3] | [4] | [5] | [6] | [7] | [9] | [10] | [11] | [12]

O=S(=O)(O)c1ccc(Cl)cc1
inactive: [1] | [2] | [3] | [5] | [6] | [7] | [10]

O=C1c2c(O)ccc(Nc3ccc(CCO)cc3)c2C(=O)c2c([N+](=O)[O-])ccc(O)c21
inactive: [1] | [2] | [3] | [6] | [7] | [8] | [14] | [13] | [9] | [12]
active: [5] 6.59 µM | [15] 0.7 µM | [16] 4.7 µM | [17] 23.2 µM | [18] 9.19 µM | [19] 20 µM | [20] 20 µM | [10] 13 µM | [11] 6.55 µM
